# Test results as given in PubChem BioAssay (NCATS).
# A number with no mark means an inactive call. Inconclusive results are not listed. Where a call stands in place of a potency, no number is given. Calls of active or inactive are those of the source. Unless noted, calls come from the whole dose curve; as a rule, active = well fitted curve in the direction sought with a large enough effect; inconclusive = small, poorly fitted or top-dose-only effect, or another doubt; inactive = no such curve, though single readings can be large; an effect the other way counts as inactive or inconclusive.
# Tests used:
# [1] = target: Cytochrome P450 2C9 (Homo sapiens) (UniProt P11712); assay: qHTS Assay for Inhibitors and Substrates of Cytochrome P450 2C9 (AID 883); note: potency is the fitted concentration of half-maximal effect; nearly all actives have a fitted effect of over 60% in size
# How it was run: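 CYP2C9 deoxyluciferin hydroxylation, 37C, 60 min with NADPH regeneration; 10nM enzyme, 100uM Luciferin-H (KM). Glo detection reagent stopped reaction; luminescence normalized to sulphaphenazole (57uM) full inhibition.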
# [2] = target: Cytochrome P450 2D6 (Homo sapiens) (UniProt P10635); assay: qHTS Assay for Inhibitors and Substrates of Cytochrome P450 2D6 (AID 891); note: potency is the fitted concentration of half-maximal effect; nearly all actives have a fitted effect of over 60% in size
# How it was run: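 Luminescent read-out of luciferin formed by 5 nM human CYP2D6 demethylating 30 uM Luciferin-ME EGE (Km level) over 60 min at room temperature after NADPH regeneration addition. Data normalized to full inhibition by 1.43 uM quinidine.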
# [3] = target: Cytochrome P450 2C19 (Homo sapiens) (UniProt P33261); assay: qHTS Assay for Inhibitors and Substrates of Cytochrome P450 2C19 (AID 899); note: potency is the fitted concentration of half-maximal effect; nearly all actives have a fitted effect of over 60% in size
# How it was run: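 In 50mM KPO4, the reaction held 5nM enzyme and KM-level (10uM) Luciferin-H EGE; it ran 60 min at 37C after NADPH regeneration and a 10 min compound preincubation. Luminescence values were scaled to 57uM ketoconazole as complete inhibition.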
# [4] = qHTS Assay for Identification of Small Molecule Agonists for Hypoxia Response Element Signaling Pathway (AID 914; active = well fitted activation curve with a large enough effect in the signal ratio, with a control signal flat, not every such curve was filed as active; the % refers to the signal ratio; note: potency is the fitted concentration of half-maximal effect); details: ME-180 (cervical carcinoma) HRE-bla reporter, beta-lactamase ratio, CoCl2, 17 h; activation: stronger effect = higher value
# How it was run: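 Read-out: CCF4 FRET ratio of 460nm to 530nm emission (excitation 405nm) after 2.5 hours at room temperature, taken from HRE-bla ME-180 cells that had been exposed to compound and EC50 CoCl2 for 17 hours.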
# [5] = Confirmation and Secondary Assay for Modulators of Hemoglobin Beta Chain Splicing at IVS2 705 locus (AID 930);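 note: HeLa cells stably expressing the EGFP-705 splicing reporter; GFP fluorescence per well restored by corrected splicing of the IVS2-705 intron in EGFP; series mostly up to about 46 µM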
# How it was run: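 HeLa EGFP-705 reporter; 500 cells/well, o/n 37C 5% CO2; cpd 2 d; 488 ex/500-520 em laser scan; total peak GFP intensity/well. Ref: 500 nM […] antisense PNA.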
# [6] = target: Dual specificity protein kinase CLK4 (Homo sapiens) (UniProt Q9HAZ1); assay: qHTS Assay for Inhibitors of CDC-like Kinase 4 (Kinase-Glo Assay) (AID 1770); note: nearly all actives have a fitted effect of over 65% in size; note: potency is the fitted concentration of half-maximal effect
# How it was run: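 Recombinant human Clk4 (25 nM) phosphorylated RS repeat peptide (100 uM) with 1 uM ATP in Tris pH 7.5/MgCl2/EGTA/DTT/Triton buffer for 4.5 h at room temperature. Residual ATP was quantified by Kinase-Glo luciferase luminescence.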
# [7] = target: Dual specificity protein kinase CLK4 (Homo sapiens) (UniProt Q9HAZ1); assay: qHTS Assay for Inhibitors of CDC-like Kinase 4 (ADP-Glo Assay) (AID 1771); note: nearly all actives have a fitted effect of over 70% in size; note: potency is the fitted concentration of half-maximal effect
# How it was run: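 In this ADP-Glo format, 1 uM ATP and 100 uM RS peptide served as substrates for 25 nM Clk4 in Mg2+/EGTA/DTT/Triton buffer; reactions ran 1 hr at room temperature before luminescent ADP quantification.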
# [8] = target: Dual specificity protein kinase CLK4 (Homo sapiens) (UniProt Q9HAZ1); assay: qHTS Assay for Inhibitors of CDC-like Kinase 4 (ADP-FP Assay) (AID 1795); note: series mostly up to about 50 µM; nearly all actives have a fitted effect of over 60% in size
# How it was run: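 Recombinant human Clk4 (6.25 nM) phosphorylated RS repeat peptide (100 uM) with 1 uM ATP in Tris pH 7.5/MgCl2/EGTA/DTT/Triton buffer for one hour. ADP was quantified by Transcreener competitive fluorescence polarization against an ADP calibration curve.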
# [9] = target: Guanine nucleotide-binding protein G(i) subunit alpha-1 (Homo sapiens) (UniProt P63096); assay: qHTS Assay for Inhibitors of RGS12 GoLoco Motif Activity (Green Fluorophore) (AID 879);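 note: negative values mean loss of peptide binding seen as reduced polarization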
# How it was run: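 A drop in FITC polarization marked displacement of the FITC-tagged RGS12 GoLoco peptide (10 nM) from Gαi1 (50 nM). Compounds were incubated 10 min at room temperature in Tris pH 7.5 buffer containing 150 mM NaCl, 0.1 mM GDP and 0.05% NP40; unlabeled peptide titration served as control.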
# [10] = target: Pyruvate kinase (Leishmania mexicana) (UniProt Q27686); assay: qHTS Validation Assay for Inhibitors of Leishmania Mexicana Pyruvate Kinase (AID 945)
# How it was run: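 Substrate mix (0.5 mM PEP, 0.1 mM ADP, 7 mM MgCl2, 50 mM KCl, pH 7.2 imidazole) received compound by pin tool, then 0.2 nM LmPYK E451W. After 1 h at room temperature, PKLight was added and luminescence measured.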
# [11] = target: DNA repair nuclease/redox regulator APEX1 (Homo sapiens) (UniProt P27695); assay: qHTS Validation Assay for Inhibitors of the Human Apurinic/apyrimidinic Endonuclease 1 (APE1) (AID 1705;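 note: TAMRA fluorescence gain over two minutes as APE1 cuts a quenched THF abasic duplex; series mostly up to about 57 µM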)
# How it was run: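 Human APE1 was preincubated with compound for 15 min at room temperature, then 50 nM (final) THF-abasic double-stranded DNA substrate bearing 5'-TAMRA and 3'-BHQ-2 was added. Incision-driven fluorescence rise (ex 525/em 598 nm) was read kinetically.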
# [12] = Counterscreen for APE1 Inhibitors: Fluorescent Dye Displacement Validation Assay (AID 1707)
# How it was run: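 Endpoint fluorescence read at 480 nm excitation / 540 nm emission; DNA-binding compounds lower signal by displacing 250 nM Thiazole Orange from 50 nM dsDNA containing a tetrahydrofuran abasic site, Tris-HCl pH7.5 buffer with NaCl and MgCl2.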
# [13] = qHTS for differential inhibitors of proliferation of Plasmodium falciparum line D10 (AID 1877);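 note: parasites grown with compound for 72 h before DNA staining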; note: potency is the fitted concentration of half-maximal effect
# [14] = qHTS for differential inhibitors of proliferation of Plasmodium falciparum line Dd2 (AID 1882); details: Potency: Plasmodium falciparum Dd2 proliferation inhibition; note: nearly all actives have a fitted effect of over 65% in size; note: potency is the fitted concentration of half-maximal effect
# How it was run: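 RBC culture, 0.3% parasitemia / 2.5% Hct final; cpd added by pin tool in DMSO; 72 h, 37 C, 5% CO2; lysis buffer + SYBR Green I, o/n RT dark; FI 485/535; norm. to artemisinin 0.29 uM and DMSO.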
# [15] = target: ATP-dependent DNA helicase Q1 (Homo sapiens) (UniProt P46063); assay: qHTS Validation Assay for Inhibitors of RecQ-Like Dna Helicase 1 (RECQ1) (AID 2353)
# How it was run: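 RECQ1T1 50 nM; forked duplex (20 bp + 30-nt ss tails) 200 nM, ATP 2 mM final; pH 8.0, 2 mM MgCl2, 2.5 ug/ml poly(dI-dC); 15 min compound preincubation; discontinuous kinetic read over 2 h at RT.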
# [16] = Validation screen for small molecules that induce DNA re-replication in MCF 10A normal breast cells (AID 463097); note: nearly all actives have a fitted effect of over 60% in size
# How it was run: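 Readout: Hoechst nuclear fluorescence intensity, 405 ex / 500-530 em, by scanning plate imager; re-replication scored as increase in nuclei with elevated DNA content. Cells exposed to compound 48 hr, 37 C, 5% CO2 beforehand.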
# [17] = Quantitative high throughput screen for delayed death inhibitors of the malarial parasite plastid, 48 hour incubation (AID 488752); note: nearly all actives have a fitted effect of over 65% in size; note: potency is the fitted concentration of half-maximal effect
# How it was run: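 Cultures: infected erythrocytes at final 2% hematocrit and 0.1% parasitemia in Albumax-supplemented RPMI. Parasites express integrated firefly luciferase. Incubation with compound lasts 48 h before luminescent detection of remaining reporter activity.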
# [18] = target: Thyrotropin receptor (Homo sapiens) (UniProt P16473); assay: qHTS Assay for Antagonists of the Thyroid Stimulating Hormone Receptor (AID 488980); note: series mostly up to about 58 µM
# How it was run: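 HEK293 cells transfected with human TSHR, suspended in HEPES-buffered HBSS with 70 uM RO 20-1724, were treated with compounds plus TSH at EC80 (4 nM final). cAMP was measured by competitive HTRF (cryptate anti-cAMP antibody, cAMP-d2 acceptor).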
# [19] = target: Thyrotropin-releasing hormone receptor (Homo sapiens) (UniProt P34981); assay: qHTS for Small Molecule Agonists and Allosteric Enhancers of Human TRH Receptor: Validation Screen for Agonists (AID 493127;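 active = calcium activation more than 3 SD above the typical response in the agonist read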;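 note: intracellular calcium rise by fluo-8 fluorescence before TRH EC20 addition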); details: TRH receptor agonist cell assay; at 2 µM; stronger effect = higher value
# How it was run: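 Kinetic fluorescence assay of agonist-induced calcium release: overnight-plated TRHR cells, room-temperature fluo-8 loading, baseline then compound addition with per-second reads.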
# [20] = target: Galactokinase (Homo sapiens) (UniProt P51570); assay: qHTS Validation Assay for Inhibitors of Human Galactokinase (GALK) (AID 493189)
# How it was run: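 GALK (5 nM) with 35 uM ATP and 100 uM galactose in HEPES pH8.0, MgCl2, NaCl, DTT, BSA; 1 h at room temperature. Residual ATP read by Kinase-Glo Plus luminescence after 10 min.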
# Dual specificity protein kinase CLK4 (Homo sapiens), sequence (Q9HAZ1 whole entry, looked up): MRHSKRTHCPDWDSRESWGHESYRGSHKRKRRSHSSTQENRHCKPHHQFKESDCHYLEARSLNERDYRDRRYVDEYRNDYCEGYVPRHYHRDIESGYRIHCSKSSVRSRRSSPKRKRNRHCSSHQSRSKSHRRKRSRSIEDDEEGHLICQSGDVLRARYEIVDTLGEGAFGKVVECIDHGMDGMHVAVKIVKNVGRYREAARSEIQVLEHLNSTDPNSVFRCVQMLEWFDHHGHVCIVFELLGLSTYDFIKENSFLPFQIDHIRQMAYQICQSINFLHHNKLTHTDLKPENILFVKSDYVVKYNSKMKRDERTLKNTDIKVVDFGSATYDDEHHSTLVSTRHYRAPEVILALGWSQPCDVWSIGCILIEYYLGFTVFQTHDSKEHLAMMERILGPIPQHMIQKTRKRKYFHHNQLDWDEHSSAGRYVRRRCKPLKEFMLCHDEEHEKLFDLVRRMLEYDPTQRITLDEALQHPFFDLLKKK
# Cytochrome P450 2C19 (Homo sapiens), sequence (P33261 whole entry, looked up): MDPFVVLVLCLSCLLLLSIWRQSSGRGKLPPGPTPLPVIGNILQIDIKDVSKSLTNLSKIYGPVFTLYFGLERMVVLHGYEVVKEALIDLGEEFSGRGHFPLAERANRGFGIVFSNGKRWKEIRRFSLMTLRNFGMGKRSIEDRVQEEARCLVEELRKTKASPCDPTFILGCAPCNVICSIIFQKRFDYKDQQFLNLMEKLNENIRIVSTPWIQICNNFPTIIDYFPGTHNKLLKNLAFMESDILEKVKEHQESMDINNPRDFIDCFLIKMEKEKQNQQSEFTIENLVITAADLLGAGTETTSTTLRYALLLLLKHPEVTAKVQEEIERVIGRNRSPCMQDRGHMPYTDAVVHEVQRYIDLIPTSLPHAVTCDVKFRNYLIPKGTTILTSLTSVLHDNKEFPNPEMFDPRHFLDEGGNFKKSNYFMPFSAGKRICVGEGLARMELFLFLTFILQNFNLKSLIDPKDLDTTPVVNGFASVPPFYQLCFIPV
# Guanine nucleotide-binding protein G(i) subunit alpha-1 (Homo sapiens), sequence (P63096 whole entry, looked up): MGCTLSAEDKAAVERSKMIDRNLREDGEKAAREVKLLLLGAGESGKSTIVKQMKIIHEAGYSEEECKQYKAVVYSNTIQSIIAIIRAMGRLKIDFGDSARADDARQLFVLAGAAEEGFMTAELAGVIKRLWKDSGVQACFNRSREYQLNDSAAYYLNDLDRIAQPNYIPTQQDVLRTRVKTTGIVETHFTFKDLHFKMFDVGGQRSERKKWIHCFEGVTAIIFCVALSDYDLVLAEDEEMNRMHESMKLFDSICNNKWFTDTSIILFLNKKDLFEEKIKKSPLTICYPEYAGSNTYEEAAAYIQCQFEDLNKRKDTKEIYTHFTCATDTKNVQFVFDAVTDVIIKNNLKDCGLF
# Pyruvate kinase (Leishmania mexicana), sequence (Q27686 2-499 E452W): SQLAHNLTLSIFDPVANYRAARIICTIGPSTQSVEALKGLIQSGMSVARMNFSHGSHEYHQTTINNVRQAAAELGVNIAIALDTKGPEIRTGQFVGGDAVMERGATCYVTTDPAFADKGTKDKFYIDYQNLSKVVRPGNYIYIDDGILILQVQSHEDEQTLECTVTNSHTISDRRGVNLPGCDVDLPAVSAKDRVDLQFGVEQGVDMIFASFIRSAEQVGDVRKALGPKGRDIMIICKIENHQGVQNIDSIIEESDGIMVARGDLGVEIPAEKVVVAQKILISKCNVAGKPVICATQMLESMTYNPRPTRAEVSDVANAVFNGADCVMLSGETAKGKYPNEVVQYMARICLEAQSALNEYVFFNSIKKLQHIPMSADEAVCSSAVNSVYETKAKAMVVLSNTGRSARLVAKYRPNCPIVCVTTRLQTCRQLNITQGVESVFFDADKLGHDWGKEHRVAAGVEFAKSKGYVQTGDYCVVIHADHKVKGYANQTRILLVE
# DNA repair nuclease/redox regulator APEX1 (Homo sapiens), sequence (P27695 whole entry, looked up): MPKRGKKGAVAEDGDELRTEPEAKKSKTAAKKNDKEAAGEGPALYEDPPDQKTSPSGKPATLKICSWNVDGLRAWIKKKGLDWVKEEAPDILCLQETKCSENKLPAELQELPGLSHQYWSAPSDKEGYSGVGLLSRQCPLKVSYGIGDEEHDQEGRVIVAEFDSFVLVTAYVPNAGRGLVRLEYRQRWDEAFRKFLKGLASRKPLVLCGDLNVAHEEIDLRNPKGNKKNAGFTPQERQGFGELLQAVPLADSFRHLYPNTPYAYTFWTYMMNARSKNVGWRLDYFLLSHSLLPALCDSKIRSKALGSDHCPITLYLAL
# Thyrotropin receptor (Homo sapiens), sequence (P16473 whole entry, looked up): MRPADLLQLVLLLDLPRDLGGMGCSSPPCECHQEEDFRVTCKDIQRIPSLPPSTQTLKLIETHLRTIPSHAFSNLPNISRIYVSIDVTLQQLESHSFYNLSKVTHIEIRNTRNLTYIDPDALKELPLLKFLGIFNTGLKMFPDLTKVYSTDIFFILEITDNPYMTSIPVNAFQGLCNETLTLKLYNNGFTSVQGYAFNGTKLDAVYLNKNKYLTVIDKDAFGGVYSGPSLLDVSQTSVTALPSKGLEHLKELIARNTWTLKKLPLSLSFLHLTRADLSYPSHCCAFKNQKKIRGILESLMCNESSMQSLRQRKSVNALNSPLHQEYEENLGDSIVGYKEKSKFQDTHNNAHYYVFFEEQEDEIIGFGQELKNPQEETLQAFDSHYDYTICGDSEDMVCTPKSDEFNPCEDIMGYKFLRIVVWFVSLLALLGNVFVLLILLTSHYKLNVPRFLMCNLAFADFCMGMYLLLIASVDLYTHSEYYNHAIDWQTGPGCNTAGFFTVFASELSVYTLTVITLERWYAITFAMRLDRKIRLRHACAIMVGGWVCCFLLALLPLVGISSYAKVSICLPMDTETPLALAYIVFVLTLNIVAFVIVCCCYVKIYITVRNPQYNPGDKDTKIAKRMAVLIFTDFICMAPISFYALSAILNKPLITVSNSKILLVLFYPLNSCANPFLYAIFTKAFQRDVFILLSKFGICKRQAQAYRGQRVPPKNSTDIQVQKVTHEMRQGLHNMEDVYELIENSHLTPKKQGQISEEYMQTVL
# Galactokinase (Homo sapiens), sequence (P51570 whole entry, looked up): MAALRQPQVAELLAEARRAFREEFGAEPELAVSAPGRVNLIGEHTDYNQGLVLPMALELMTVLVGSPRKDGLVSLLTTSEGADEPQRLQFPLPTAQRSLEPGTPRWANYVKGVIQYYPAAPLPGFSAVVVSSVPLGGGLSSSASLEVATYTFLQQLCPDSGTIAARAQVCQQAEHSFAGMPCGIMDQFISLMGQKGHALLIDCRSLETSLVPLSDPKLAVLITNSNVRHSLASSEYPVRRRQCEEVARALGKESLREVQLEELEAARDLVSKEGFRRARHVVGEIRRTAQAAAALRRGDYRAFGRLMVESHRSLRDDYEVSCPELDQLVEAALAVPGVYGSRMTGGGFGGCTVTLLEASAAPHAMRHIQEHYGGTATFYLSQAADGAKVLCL
# ATP-dependent DNA helicase Q1 (Homo sapiens), sequence (P46063 whole entry, looked up): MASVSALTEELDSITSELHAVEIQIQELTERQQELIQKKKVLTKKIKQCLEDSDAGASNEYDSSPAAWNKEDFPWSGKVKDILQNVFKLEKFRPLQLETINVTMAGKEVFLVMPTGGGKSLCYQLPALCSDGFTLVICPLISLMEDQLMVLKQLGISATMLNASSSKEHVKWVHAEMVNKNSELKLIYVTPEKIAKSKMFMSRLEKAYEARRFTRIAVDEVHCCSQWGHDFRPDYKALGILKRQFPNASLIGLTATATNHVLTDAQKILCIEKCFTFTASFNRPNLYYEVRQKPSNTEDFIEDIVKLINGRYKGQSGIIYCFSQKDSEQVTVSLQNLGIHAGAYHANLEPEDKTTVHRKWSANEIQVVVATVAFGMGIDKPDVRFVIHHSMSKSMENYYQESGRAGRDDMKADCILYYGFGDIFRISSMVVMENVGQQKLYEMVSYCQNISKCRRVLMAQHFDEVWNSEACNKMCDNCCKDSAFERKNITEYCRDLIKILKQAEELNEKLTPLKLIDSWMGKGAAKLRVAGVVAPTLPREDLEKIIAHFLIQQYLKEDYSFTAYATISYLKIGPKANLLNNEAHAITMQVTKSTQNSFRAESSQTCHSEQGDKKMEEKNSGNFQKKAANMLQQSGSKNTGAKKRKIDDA
# Thyrotropin-releasing hormone receptor (Homo sapiens), sequence (P34981 whole entry, looked up): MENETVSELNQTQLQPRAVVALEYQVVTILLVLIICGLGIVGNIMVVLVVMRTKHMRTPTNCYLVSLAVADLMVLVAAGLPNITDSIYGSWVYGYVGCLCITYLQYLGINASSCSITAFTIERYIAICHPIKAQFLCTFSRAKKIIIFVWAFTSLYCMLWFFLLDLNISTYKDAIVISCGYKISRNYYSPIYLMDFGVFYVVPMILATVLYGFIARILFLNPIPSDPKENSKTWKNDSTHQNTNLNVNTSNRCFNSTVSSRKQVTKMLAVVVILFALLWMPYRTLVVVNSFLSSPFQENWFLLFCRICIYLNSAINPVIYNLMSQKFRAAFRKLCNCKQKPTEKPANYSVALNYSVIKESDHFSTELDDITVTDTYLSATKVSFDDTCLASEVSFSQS
# Cytochrome P450 2D6 (Homo sapiens), sequence (P10635 whole entry, looked up): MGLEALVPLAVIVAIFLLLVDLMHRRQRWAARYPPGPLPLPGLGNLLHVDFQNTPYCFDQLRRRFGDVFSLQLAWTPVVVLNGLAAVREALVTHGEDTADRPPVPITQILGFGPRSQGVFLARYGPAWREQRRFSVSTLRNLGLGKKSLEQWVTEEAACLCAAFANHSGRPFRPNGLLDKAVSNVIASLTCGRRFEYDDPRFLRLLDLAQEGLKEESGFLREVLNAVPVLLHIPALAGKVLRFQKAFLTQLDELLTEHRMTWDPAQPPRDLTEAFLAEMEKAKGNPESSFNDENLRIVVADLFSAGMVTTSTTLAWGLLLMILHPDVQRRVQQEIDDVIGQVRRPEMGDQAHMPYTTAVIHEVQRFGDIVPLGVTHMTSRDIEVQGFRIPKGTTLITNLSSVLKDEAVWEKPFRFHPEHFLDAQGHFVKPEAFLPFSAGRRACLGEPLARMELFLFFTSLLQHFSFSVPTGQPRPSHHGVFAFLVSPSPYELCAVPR
compound,measurement,setting,value
O=C(c1cc(C(F)(F)F)cc(C(F)(F)F)c1)N1CCC[C@@]2(CCN(Cc3ccncc3)C2)C1,Potency,[1],0.0794 µM (active)
same,Potency,[2],5.01 µM (active)
same,Potency,[3],0.199 µM (active)
O=C(Oc1ccccc1)N1CCC2(CC1)CCN(c1ncccn1)CC2,activation,[4],2.8%
COc1ccccc1CNc1ncncc1-c1ccoc1,outcome,[5],inactive
COc1ccccc1-c1cncnc1NCCN1CCOCC1,Potency,[4],2.51 µM (active)
same,outcome,[5],inactive
CC(C)=CCC1=C(O)c2ccccc2C(=O)C1=O,outcome,[5],inactive
COCCn1c(=O)c(-c2ccccc2)nc2cnc(N3CCNCC3)nc21,Potency,[4],3.16 µM (active)
O=c1c(-c2cc(F)cc(F)c2)nc2cnc(N3CCNCC3)nc2n1-c1ccccc1,Potency,[6],15.8 µM (active)
same,Potency,[7],22.4 µM (active)
COCCn1c(=O)c(-c2ccc(Cl)cc2)nc2cnc(OCc3ccccc3)nc21,Potency,[6],inactive
same,Potency,[7],inactive
same,Potency,[8],inactive
COc1cccc(Cn2c(=O)c(-c3ccccc3)nc3cnc(N4CCNCC4)nc32)c1,Potency,[4],3.16 µM (active)
same,Potency,[6],inactive
same,Potency,[7],inactive
same,Potency,[8],inactive
COc1ccc2c(c1)c(CC(=O)O)c(C)n2Cc1ccc(F)cc1,outcome,[9],inactive
same,Potency,[10],inactive
same,Potency,[11],inactive
same,Potency,[12],inactive
same,Potency,[13],inactive
same,Potency,[14],inactive
same,Potency,[15],inactive
same,outcome,[16],inactive
same,Potency,[17],inactive
same,outcome,[18],inactive
same,activation,[19],1.38%
same,outcome,[20],inactive
CN1CCN(c2ncnc3ccc(-c4ccccc4Cl)cc23)CC1,Potency,[3],3.98 µM (active)
same,Potency,[6],25.1 µM (active)
same,Potency,[7],28.2 µM (active)
CCCNC[C@H](O)COc1ccccc1C(=O)CCc1ccccc1,outcome,[9],inactive
same,Potency,[10],inactive
same,Potency,[11],inactive
same,Potency,[12],inactive
same,Potency,[13],2 µM (active)
same,Potency,[14],1.12 µM (active)
same,Potency,[15],inactive
same,outcome,[16],inactive
same,Potency,[17],2.08 µM (active)
same,outcome,[18],inactive
same,activation,[19],3.19%
same,outcome,[20],inactive
O=S(=O)(c1ccccc1)N1CCC[C@@]2(CCN(c3ccncc3)C2)C1,Potency,[3],0.398 µM (active)
